Experimental data from the supplement of paper PMC11417369.
± gives the standard deviation of the averaged measurements. Whole data set: some 25,000 sequences, median “ln(normalized median fluorescence intensity)” near 7.9, cut for the highest 2% near 11. This is one part of a sample in which the highest values are shown more often than they occur.

System: PfAP2-I AP2 domain 3 (GST-tagged)
Assay: gcPBM binding intensity (ln(normalized median fluorescence intensity)); higher = stronger DNA binding
How it was run: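 Binding intensity is defined as the maximum Masliner-normalised natural-log median intensity across replicate spots for either probe orientation. It was measured on an Agilent 4 × 180k array of primer-extended double-stranded 36-bp intergenic genomic probes and negative controls, to which GST-tagged P. falciparum DNA-binding domains made in E. coli were applied for 1 h in 1× PBS with 1% milk, 0.2 mg/ml BSA, 0.5% salmon testes DNA and 0.03% Triton X-100. Detection was by Alexa488 anti-GST antibody and scanning at 488 nm.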

Sequence	gcPBM binding intensity (ln)
ATATATATATTATATGCACACTAATAAGACTATTTA [CACACA_site5880]	9.66 ± 0.11
GATTAATACACATTCTTCCGACATAATAAGAAAAAG [GTGCAC_negctrl_site7]	8.04 ± 0.38
TTTATATATTTTGTCGTGCACATTTGGAAAATTACA [GTGCAC_site9776]	10.8 ± 0.16
TATAATATAATATATGCACACAAATATGTATATATG [CACACA_site8664]	8.86 ± 0.085
GTTTTTAAGAAAAACACACACTCCTGTTATTTTATA [CACACA_site3696]	7.67 ± 0.72
ATGGTGCAACATTATGCACACCGTTAAATAACTAAT [CACACA_site9280]	11.5 ± 0.7
AAAAAAATTAAATCAAGTACTCATTCTTAAATTATA [XGTACX_site1274]	7.32 ± 0.49
TATCTTTTTACAATAGTGCATATGTTATCATTAATA [GTGCAC_site9489]	9.54 ± 0.18
ATATGTAGATGATATTATTACTTTTCAAAAATTCAA [CACACA_negctrl_site933]	7.58 ± 0.39
TGTTTTATTTTATTAGTGCATTTTTATTTATAATAG [GTGCAC_site9453]	9.77 ± 0.2
TTGTTTTTGTTCTTGGGTACTTAAATTATAAATGAT [XGTACX_site113]	8.07 ± 0.45
TAATATATGTATTGCACACCTATAACCATTATTTCT [CACACA_site1498]	10.2 ± 0.38
TTGATATATAATAATACACACTTACATAATTAATTA [CACACA_site4320]	7.88 ± 0.37
TGTATGTATAATTGAGTGCACAGAAAAAAAAAAGAA	11 ± 0.13
ATTTCCCCAACGTGGGTGCATATATTTATGTGTGAA [GTGCAC_site9439]	10.9 ± 0.82
GAAATTACTTTATAAACACACATTTATTTTATTTTA [CACACA_site7007]	7.95 ± 0.26
AAATAAAAAGGGTGCACACAAAAATATATATATATA [CACACA_site1728]	11 ± 0.84
TTGTTATGTTTTATTTGTACGTAGGTTTCTATCAAA [XGTACX_site7636]	8.12 ± 0.35
TCCTGCCTCTCTTTGGTGCGTTGTAACCCTCGAGGA	10.3 ± 0.11
ATATTCCTACATACAACACACGACGTTCTCATAAGA [CACACA_site231]	8.06 ± 0.66
TTTCACATATATATGGTGCATATTTTATGTGTAAAT [GTGCAC_site9937]	9.95 ± 0.52
TATACAAGTATATAGGTGCATATATAAGTATATATT [GTGCAC_site9994]	10.5 ± 0.53
TTTTTATTTTTTGTCTGTACATATATAAATTTATTA [XGTACX_site1525]	7.88 ± 0.47
ATATATATAACAAAAGTGCATTAAGGGGATGCTATA	11.5 ± 0.26

Sequence	gcPBM binding intensity (ln)
CAAACCCACCAACACACACACACAAAAATGATTAAA [CACACA_site2432]	8.03 ± 0.23
CATAATTTAAAAAAGGTGCAAAATGGATAATATATA [GTGCAC_site9657]	11.1 ± 0.57
TATAATATTAATGACTGTACTCATACGTATATTTAT [XGTACX_site5493]	7.79 ± 0.3
TAAAAATAAAGAAAATGTACATAAATAAAAATAAAG [XGTACX_site2279]	8.14 ± 0.69
TTTTGTTTATGTGTGCATTATATTATATTTTTTATT [TGCATGCA_negctrl_site146]	10.9 ± 0.45
CACAAAAATAAACACACACACATATATATATATATA [CACACA_site4704]	9.39 ± 0.42
TTAAAAAATATATGCGTGCACTAATATTTCATATGC	11.5 ± 0.2
ATTTATATAAAGAATGTACACACAGAAATGCACCCA [CACACA_site8715]	11 ± 0.83
AAAAAATTAAATAATTACAAAAAAATAAAATAAAAA [GTGCAC_negctrl_site638]	7.5 ± 0.59
TGTTTTATTTAGAAGGTGCACATTAATATTAAATAA	11.3 ± 0.45
TTTTAGCTATTTTAATATAATGAAGCAAAAAATAAA [TGCATGCA_negctrl_site576]	7.82 ± 0.085
AACTCATAGCGGTGTGCACACAAAAAATTAAAAAAA [CACACA_site3033]	9.9 ± 0.2
TATTCGTGCAATAGTAGTACACTTATAAATTATTCT [XGTACX_site4899]	10.7 ± 0.61
TATATATAATATTATACACACATATCTGCATAATAT [CACACA_site4202]	8.13 ± 0.49
TTATTTTATTTTTGTGCACACTGATAAATTGAAAAG [CACACA_site2949]	10.8 ± 0.22
AGGTAAAAATGGTAAGTGCATTAATGATAAAAAATG	11.1 ± 0.18
AAAAAATATACATATACACACATATGTATATATAAT [CACACA_site8676]	7.57 ± 0.31
AAAAAAAAAAAACACACACACACACCGATACATACA [CACACA_site8849]	7.92 ± 0.45
TTTATTCCAGTATTCACACACGAATAACCACATAAC [CACACA_site5104]	7.93 ± 0.42
GCCATTAATTTATACACACACATTATAACTTTTTAT [CACACA_site6492]	8.29 ± 0.49
TTAACGTAAAATATAGTGCATAGTATCATATTGATA [GTGCAC_site9527]	9.5 ± 0.099
ATAAAATATAAAAACGCACACAATTATAAGGGTGTA [CACACA_site177]	7.95 ± 0.35
AAAATTAAAAATAACACACACATATTTATATTTATA [CACACA_site7329]	7.59 ± 0.4
ATAAATAAAACAACAGTGCAATAAAATTAGTTGAGG	10.9 ± 0.25

Sequence	gcPBM binding intensity (ln)
AAATAATACATTCGTACTACACATATATATTAAATA [XGTACX_site7806]	7.84 ± 0.41
ATTTATTTTATATGTTGTACAAACATTTTAAAACAT [XGTACX_site6919]	7.79 ± 0.38
TGTGTTCATATATGCACACGCATATATATTATTGTT [CACACA_site3822]	9.1 ± 0.25
ATGATGTCTTTATATTGTACATATATGAAGACGTTA [XGTACX_site7751]	7.79 ± 0.29
AAAAAAAAAAAATACGTGCACTATGATATATTATAT	11.4 ± 0.36
TATAATAAATCAAATGCACACACACTAATAAAAAAA [CACACA_site7937]	9.15 ± 0.11
TATAATAGTTCATAGGTGCAATATAATAAATTTATA [GTGCAC_site9573]	11.2 ± 0.47
ATGTTACACCGACACACACACATAAAAAAACAAAAA [CACACA_site5750]	8.15 ± 0.34
TAAATAGTTATAAAAGTGCAAAAAAAAAAAAAAAAA [GTGCAC_site9550]	10.1 ± 0.53
ATATATATATATATTTGTACATAATATATATATGCA [XGTACX_site1795]	9.28 ± 0.48
TTGTATGCTTCCCGACTACATTATGCCATAAATGTA [TGCATGCA_negctrl_site136]	7.92 ± 0.49
AGAATTTTATTATATTGTACTTTTTATAAACCTTGT [XGTACX_site7495]	7.7 ± 0.71
TATGAAAAAATATATACACACATAATAAAGGTATAT [CACACA_site3737]	7.73 ± 0.59
TTATTAAATTTTTTTTGTACTTATATATATATATAT [XGTACX_site2443]	9.23 ± 0.18
AAGAACCATATTTAAACACACATACCTATATAAATA [CACACA_site7553]	7.68 ± 0.53
TATTTATTTTTTTTTGTGCACTTAATATAATCTTAC	11.07 ± 0.042
TAAATTATTATCCCCTCACACACAAAAATAAAAAGA [CACACA_site2886]	8.56 ± 0.25
ATACTTTTAATATGCACATGCAAATATGAAATATCG [TGCATGCA_site603]	9.22 ± 0.39
ATATTTCTGTGTGGATGTACATTATTAGCAGGCTTT [XGTACX_site6496]	8.12 ± 0.73
TGATATAAAATTAAAGTGCAAAAAAAAAATAAAAAA	10.06 ± 0.078
AAGGTAGAAATATGTTGTACGGTTTGGAGGAAGCAA [XGTACX_site1105]	8.12 ± 0.49
TGTTGGCAGGTGAATGCATGCATATAAGTCTATCTG [TGCATGCA_site781]	8.02 ± 1.1
GTTAGGATAGATTAGACATGCACATAAATGCACTTC [TGCATGCA_site561]	11.1 ± 0.34
GAACAACAACAAAAAAAAAAAAAAAAAAAAAAAAAA [CACACA_negctrl_site199]	8.12 ± 0.83

Sequence	gcPBM binding intensity (ln)
AATAGTAAAAATCACTGTACGTTTATTTTTAAAATG [XGTACX_site1035]	7.79 ± 0.28
ATTATTAAGTTTCACAAGAACATTGTTAACAATTTT [CACACA_negctrl_site1128]	7.5 ± 0.64
ATATATCATAAATAAATGAAAATATTTTCTATGTGT [CACACA_negctrl_site689]	7.77 ± 0.62
AAATAATATTGAAAAGTGCATATTTTTGTTGATATA	9.15 ± 0.21
TAATTAGATTATTTTTGTACATATTATTATAGGTTA [XGTACX_site2077]	7.59 ± 0.26
TAGACAAAATATAATGCACACTATTATTTTTATTTA [CACACA_site5508]	11 ± 0.73
AAAAAAAAAAAAAACATACACACATTGAACTTTTAT [CACACA_site3251]	8.18 ± 0.54
TGTGCACGCATATACACACACAAATACAATGATAAA [CACACA_site6656]	8.92 ± 0.11
AAAAGTCTCTTTTTAGTGCACATTTTATTTAAATAT	11.32 ± 0.078
ATACTATTTAAATGGGTGCTAAAAATAACAAAAATT	9.65 ± 0.085
TATTATAATATATTTGTGCACATAATATCTCCGCTA [GTGCAC_site9799]	10.91 ± 0.049
ATAGAAGGCAACTTGGTGCACAAAAAAAAAAATAAT	11.6 ± 0.25
AAATCAAACTTTGGTGTGCACAAATATATACATATA [GTGCAC_site9986]	10.545 ± 0.007
AAATAATTAGAAATAGTGCACATAATTAAGGGATAC	11.5 ± 0.31
ATTTCCTTTTGTTTCAGTACATAATTTTTTTTTTTT [XGTACX_site4842]	7.88 ± 0.62
AACCAATTATATTTACGTACGTACGGTTTTTTATAT [XGTACX_site1291]	7.94 ± 0.48
TATATATGTTTATGTAGTACTATATATCCCTTTCTT [XGTACX_site7049]	7.61 ± 0.53
AGAATTATTGTTAATGCATGTGGAAGTTAAAATATT [TGCATGCA_site188]	8.48 ± 0.69
ATATAATATCTGTATACACACATATTATATAATATT [CACACA_site5940]	7.86 ± 0.51
TATTATGACTTAAGTTGTACTGTTGAAAGAAGAAAA [XGTACX_site2985]	7.88 ± 0.53
GATATAATGTGTTTGGTATTCTTGATAGATAGTTTT [CACACA_negctrl_site1711]	7.7 ± 0.47
TAGATATATAAATACACACACATACACAAAAAAAAA [CACACA_site7652]	8.21 ± 0.45
